# Only some compounds are listed: those with a hit (about 3.4% of all), similar ones and a draw of the others.
# MITF primary: MITF inhibitors, primary screen, biochemical, AlphaScreen, human; actives 0.91% (n = 650,000); AID 1259374, 2018; Microphthalmia-associated transcription factor (Homo sapiens), O75030; AlphaScreen MITF homodimerization, bead proximity signal; inhibition, % at 2.6 µM; in the data active = inhibition above about 50%;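 also: 0% = vehicle wells with protein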
# GPR151 activ: activators of human GPR151, primary screen, cell-based, PathHunter beta-arrestin, luminescence; G-protein coupled receptor 151 (Homo sapiens), Q8TDV0; PathHunter beta-arrestin GPR151 cells; activation, % at 11.2 µM; actives 1% (n = 650,000); AID 1508602, 2020; in the data active = activation above about 4.9%;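 also: 0% = median of compound wells and 100% = cells with positive control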
# FBW7 act: FBW7 E3 ligase activators, primary screen, biochemical, AlphaScreen, human. AlphaScreen FBW7–phospho-cyclin E peptide binding, activator screen. normalized activity (activation), % at 26.1 µM. actives 0.13% (n = 650,000); in the data active = normalized activity above about 1.9%;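 also: purified mutant Fbw7 with reduced substrate affinity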
# Target sequence (Q969H0 whole entry, looked up): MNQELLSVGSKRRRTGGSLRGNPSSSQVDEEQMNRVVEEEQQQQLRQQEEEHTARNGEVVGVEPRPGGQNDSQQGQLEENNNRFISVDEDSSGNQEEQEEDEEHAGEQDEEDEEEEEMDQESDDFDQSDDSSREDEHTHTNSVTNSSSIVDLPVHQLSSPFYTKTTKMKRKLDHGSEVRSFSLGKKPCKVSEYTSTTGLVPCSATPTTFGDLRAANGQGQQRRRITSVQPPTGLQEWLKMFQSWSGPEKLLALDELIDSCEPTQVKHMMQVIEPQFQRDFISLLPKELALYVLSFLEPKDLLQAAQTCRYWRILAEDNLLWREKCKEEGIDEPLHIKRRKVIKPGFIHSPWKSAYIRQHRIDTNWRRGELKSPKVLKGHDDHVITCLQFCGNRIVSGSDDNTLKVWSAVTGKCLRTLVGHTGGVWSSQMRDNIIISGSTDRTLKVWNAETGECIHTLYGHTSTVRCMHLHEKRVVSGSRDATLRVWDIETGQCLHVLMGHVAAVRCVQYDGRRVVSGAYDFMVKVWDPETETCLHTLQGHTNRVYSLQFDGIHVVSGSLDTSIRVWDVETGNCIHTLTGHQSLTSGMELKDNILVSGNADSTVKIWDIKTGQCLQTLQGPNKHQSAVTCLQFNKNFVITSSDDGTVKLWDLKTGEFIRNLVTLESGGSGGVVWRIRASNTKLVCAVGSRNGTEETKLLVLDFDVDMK
# TEAD-YAP inh: TEAD-YAP interaction inhibition, primary screen, TEAD-YAP interaction inhibitor project, luminescence, HEK-TIYL cells. inhibition, % at 9.12 µM. actives 1.4% (n = 640,000). TEAD-Gal4/YAP UAS-luciferase luminescence; in the data active = inhibition above about 32%;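 also: 0% = median of test compound wells and 100% = reference inhibitor wells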
# Numbers without * were called inactive.
SMILES,MITF primary,GPR151 activ,FBW7 act,TEAD-YAP inh
O=C(NNC(=O)Nc1ccc(Cl)cc1)Nc1ccccc1,6,1,0,-15
CCOC(=O)c1ccc(-n2c(C)cn3c4c(=O)n(CC(C)C)c(=O)n(C)c4nc23)cc1,6,1,0,6
COc1ccc(-c2nc(SCC(=O)O)c3c(=O)n(C)c(=O)n(C)c3n2)cc1,-15,-1,0,-6
COc1ccc(C(CC(=O)O)NC(=O)COc2cc(C)ccc2C)cc1OC (centres undefined),3,-1,2.9*,5
CCN(CC)S(=O)(=O)c1nnc(NC(=O)c2ccccc2F)s1,-8,0,0,-12
Clc1cc(Br)ccc1OCCCn1ccnc1,43,0,0,4
O=C(NCc1cccs1)C1CC12CCN(C(=O)Cc1ccc(-c3ccccc3)cc1)CC2 (centres undefined),12,1,0,8
CCOC(=O)c1[nH]c(C)c(C(=O)Nc2ccccc2OCC)c1C,-9,0,0,58*
Oc1cccc(/C=N/NC(=S)Nc2cccnc2)c1O,112*,-2,-1,40*
CCc1cc(=O)[nH]c(-n2nc(C)cc2NC(=O)CC2CCCC2)n1,32,-2,0,58*
CCOc1ccc(N(CCC#N)C(=O)CCl)cc1,-8,1,0,46*
COc1cccc(-c2csc(N3CCN(CC(=O)Nc4ccc(F)cc4)CC3)n2)c1,31,2,0,0
CC(=O)c1ccc(NC(=O)CCCn2cnc([N+](=O)[O-])n2)cc1,20,0,0,-9
CC(Oc1ccc(F)cc1)C(=O)N1CCc2ccccc21 (centres undefined),-63,1,0,-3
O=C(CSCC(=O)N1CCCCC1)Nc1nc(-c2ccccc2)cs1,0,1,0,-27
CCOC(=O)c1ccc(NC(=O)c2cc(OC)c(OC)cc2[N+](=O)[O-])cc1,3,0,0,13
CC(=O)Nc1cccc(Oc2ccc3c(c2)C(=O)N(c2cccc(OC(C)=O)c2)C3=O)c1,-12,-2,0,46*
Nc1nonc1C(=O)N/N=C/c1cc(Cl)cc(Cl)c1O,68*,2,-1,9
N#CC(Cl)CNS(=O)(=O)c1ccc(Cl)cc1 (centres undefined),-1,-2,0,47*
CCOc1cc(/C=C2\C(=O)N(c3cccc(C(=O)O)c3)N=C2C)cc(Cl)c1OC,61*,-1,-1,-2
COc1ccc(Cc2nnc(N/N=C/c3cccs3)[nH]c2=O)cc1OC,-9,-1,-1,4
COCCCN1C(=S)NC2c3cc(Br)ccc3OC1(C)C2C (centres undefined),19,2,0,0
CCCS(=O)(=O)c1ncc(Cl)c(C(=O)Nc2ccc(C(=O)OC)cc2)n1,5,-1,0,43*
Cc1nc(N)sc1N=Nc1cc(C(=O)O)cc(C(=O)O)c1,52*,2,0,-2
Cc1cc(C(=O)COC(=O)c2ccccc2[N+](=O)[O-])c(C)n1CC(F)(F)F,5,-11,0,95*
SMILES,MITF primary,GPR151 activ,FBW7 act,TEAD-YAP inh
COc1cc(NC(=O)c2ccc3nc(-c4ccc(C(=O)N5CCN(C)CC5)cc4)sc3c2)cc(OC)c1OC,13,0,0,52*
Cc1ccc(-c2ncn(-c3ccc(Nc4nccc(-c5cncc(N6CCOCC6)c5)n4)cc3)n2)cn1,7,-1,0,26
C=CCn1c(NCc2cccnc2)cc(=O)n(C)c1=O,-4,0,0,6
CCN(CC)CC(O)CN=C1NS(=O)(=O)c2ccccc21 (centres undefined),-2,-1,0,-1
Cn1c(=O)c2c(SCC(=O)C(C)(C)C)nc(C(C)(C)C)nc2n(C)c1=O,5,-2,0,9
CC(=O)Nc1ccc(NC(=O)c2ccccc2)c(C)c1,1,2,12*,4
COc1ccc(OC)c(CNc2ncc(-c3cccc(Br)c3)n2C)c1,25,0,0,43*
Cc1cc2c(c(=O)n1C)C1(C(=O)N(Cc3ccc(Cl)cc3)c3ccccc31)C(C#N)=C(N)O2 (centres undefined),-4,-1,0,7
CCCCOC(=O)c1cccc(NC(=O)c2ccc(C(C)(C)C)cc2)c1,-7,1,0,52*
COc1ccc(C2C(C(=O)Nc3cc(OC)c(OC)c(OC)c3)c3ccccc3C(=O)N2C)cc1 (centres undefined),-6,0,0,54*
Cc1ccc2c(CNC3CCC(C)CC3)c(C(=O)O)n(C)c2c1 (centres undefined),1,2,0,5
Cn1c(Nc2nc(NCc3nc4ccccc4[nH]3)c3ncn(-c4ccccc4)c3n2)nc2ccccc21,10,0,0,19
CC(=O)Nc1ccc(Nc2nc(Nc3ccc4ncccc4c3)nc3c2ncn3C(C)C)cc1,3,-1,0,36*
CC(C)C(NC(=O)/C(=C\c1ccc(Cl)cc1)NC(=O)c1ccco1)C(=O)O (centres undefined),7,1,0,-3
COc1cc(CN2CCN(c3ccc(F)cc3)CC2)cc(OC)c1OC,24,0,0,7
CCOC(=O)C1=C(C(F)(F)F)Nc2ncnn2C1c1ccc(C)cc1 (centres undefined),8,-1,0,4
CCOc1ccc(S(=O)(=O)Nc2cc(C(=O)OC)ccc2C)cc1,1,0,0,55*
Cc1ccc2c(c1)cc(CN(Cc1ccco1)C(=O)NC1CCCCC1)c1nnnn12,-9,-1,0,-1
COCC(=O)N1CCCC(CNS(=O)(=O)c2ccc(OC)cc2)C1 (centres undefined),-1,-1,0,5
Oc1c(CN2CCOCC2)cc(Br)c2cccnc12,47,1,0,49*
Cn1c(C2COc3ccccc3O2)nc2ccc(-c3ncnc4[nH]ccc34)cc21 (centres undefined),7,1,2.8*,4
CCOC(=O)c1c(C)oc2c1cc(NS(=O)(=O)c1ccc(OC)cc1)c1ccccc12,10,0,0,51*
CCOC(=O)c1ccccc1NS(=O)(=O)c1ccc(OCC)cc1,-15,-2,0,48*
O=C(/C=C/c1ccc(F)cc1)Nc1ccccn1,11,-8,0,57*
CCN1/C(=C/c2cccc[n+]2C)Sc2ccc(C)cc21,4,1,-1,52*
SMILES,MITF primary,GPR151 activ,FBW7 act,TEAD-YAP inh
CCN1C(C(=O)c2ccccc2)=C(NC(=O)c2ccc(Cl)cc2)c2ccccc2S1(=O)=O,0,-1,0,8
COc1cccc2sc(=NC(=O)c3cccc4ccccc34)n(C)c12,7,-1,1,2
O=[N+]([O-])c1ccc(N/N=C/c2cccc(O)c2O)c(S(=O)(=O)N2CCOCC2)c1,-36,0,-1,-19
COc1ccc(S(=O)(=O)Nc2cccc(-c3ccc4nncn4n3)c2)cc1F,15,0,1,45*
O=C(Nc1ccc2c(c1)CCC2)c1ccc2c(c1)OCO2,15,-6,0,59*
Cc1cccc(NC(=O)c2ccc(N)cc2)n1,10,-6,0,61*
CCN(CC)CCNC(=O)Cn1c(C)nc2ccccc21,13,1,0,-6
CCOC(=O)/C(C#N)=C/C1=C(N2CCOCC2)C(=C\c2ccccc2)/CC1,51*,0,-1,-2
Cn1cnc2c(=S)[nH]c(=O)n(Cc3ccccc3)c21,3,0,0,-13
